Results filed as inconclusive are left out. The source made the active and inactive calls. How the source made its calls: active means hit-call score of the fitted dose curve at least 0.9, where 1 is the maximum; inconclusive means response in the unintended direction; inactive means score below 0.9.
Key:
[1] = biological target: human Raf-1 Proto-Oncogene, serine/threonine Kinase (RAF1), RAF1 (gene 5894) (UniProt P04049); test: NVS_ENZ_hRAF1: NovaScreen (NVS) Enzymatic Assay for human Raf-1 Proto-Oncogene, serine/threonine Kinase (RAF1) (AID 2283216)
Chain of human Raf-1 Proto-Oncogene, serine/threonine Kinase (RAF1), RAF1 (gene 5894) (P04049 whole entry, looked up): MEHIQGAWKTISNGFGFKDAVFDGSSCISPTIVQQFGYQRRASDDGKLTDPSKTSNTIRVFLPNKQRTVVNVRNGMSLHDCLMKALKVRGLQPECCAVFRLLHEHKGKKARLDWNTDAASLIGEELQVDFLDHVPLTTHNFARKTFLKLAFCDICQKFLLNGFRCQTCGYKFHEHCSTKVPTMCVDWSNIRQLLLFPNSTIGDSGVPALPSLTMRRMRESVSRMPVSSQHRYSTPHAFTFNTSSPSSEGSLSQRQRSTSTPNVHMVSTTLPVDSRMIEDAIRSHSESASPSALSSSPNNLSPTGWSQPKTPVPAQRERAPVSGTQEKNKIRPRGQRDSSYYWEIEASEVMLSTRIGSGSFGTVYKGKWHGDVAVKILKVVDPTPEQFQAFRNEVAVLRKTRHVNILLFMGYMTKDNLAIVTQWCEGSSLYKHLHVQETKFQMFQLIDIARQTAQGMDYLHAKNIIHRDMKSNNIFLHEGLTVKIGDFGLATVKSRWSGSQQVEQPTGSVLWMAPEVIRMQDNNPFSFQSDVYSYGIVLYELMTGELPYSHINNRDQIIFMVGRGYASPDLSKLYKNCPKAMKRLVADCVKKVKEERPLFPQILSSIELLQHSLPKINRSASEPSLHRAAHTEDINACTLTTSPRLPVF
In short: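 Single-point screening at 25 uM (duplicate), followed by singleton concentration-response to 50 uM maximum for chemicals exceeding threshold. Enzyme activity from fluorescent substrate-product mobility-shift separation after 1 h, relative to DMSO.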

[2] = biological target: human Tyrosine Protein Kinase Receptor Tie-2 (Tie2), TEK (gene 7010) (UniProt Q02763); test: NVS_ENZ_hTie2: NovaScreen (NVS) Enzymatic Assay for human Tyrosine Protein Kinase Receptor Tie-2 (Tie2) (AID 2283225)
Chain of human Tyrosine Protein Kinase Receptor Tie-2 (Tie2), TEK (gene 7010) (Q02763 whole entry, looked up): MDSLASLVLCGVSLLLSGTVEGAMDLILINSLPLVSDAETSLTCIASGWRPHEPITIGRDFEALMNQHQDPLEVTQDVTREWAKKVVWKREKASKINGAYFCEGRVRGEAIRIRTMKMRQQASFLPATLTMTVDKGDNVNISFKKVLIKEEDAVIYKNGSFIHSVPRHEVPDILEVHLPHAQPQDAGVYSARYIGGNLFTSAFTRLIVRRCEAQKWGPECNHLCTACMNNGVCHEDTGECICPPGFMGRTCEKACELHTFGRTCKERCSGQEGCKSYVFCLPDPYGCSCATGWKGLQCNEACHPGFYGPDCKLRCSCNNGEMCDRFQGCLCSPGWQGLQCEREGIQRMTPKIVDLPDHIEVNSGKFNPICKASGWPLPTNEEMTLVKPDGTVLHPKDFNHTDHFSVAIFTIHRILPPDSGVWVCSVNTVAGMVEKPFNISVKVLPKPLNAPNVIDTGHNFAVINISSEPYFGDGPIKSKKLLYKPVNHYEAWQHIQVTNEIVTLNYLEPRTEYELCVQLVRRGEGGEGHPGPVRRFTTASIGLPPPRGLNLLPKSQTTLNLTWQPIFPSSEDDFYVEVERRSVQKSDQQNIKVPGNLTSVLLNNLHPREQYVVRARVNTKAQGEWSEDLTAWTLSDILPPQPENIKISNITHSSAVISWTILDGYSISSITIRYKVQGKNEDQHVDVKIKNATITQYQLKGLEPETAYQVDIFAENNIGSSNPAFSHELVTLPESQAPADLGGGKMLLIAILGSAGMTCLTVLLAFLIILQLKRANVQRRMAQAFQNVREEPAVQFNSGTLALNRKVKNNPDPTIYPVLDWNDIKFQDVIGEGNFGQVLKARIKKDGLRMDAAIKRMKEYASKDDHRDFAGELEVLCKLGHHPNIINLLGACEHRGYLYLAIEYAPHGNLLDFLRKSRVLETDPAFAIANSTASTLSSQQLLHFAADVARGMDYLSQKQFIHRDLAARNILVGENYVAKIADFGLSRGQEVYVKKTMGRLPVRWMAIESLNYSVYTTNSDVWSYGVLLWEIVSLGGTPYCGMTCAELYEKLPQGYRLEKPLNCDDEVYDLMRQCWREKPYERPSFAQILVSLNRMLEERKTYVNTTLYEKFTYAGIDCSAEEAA
In short: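 Substrate and product were separated by mobility shift and detected by fluorescence after a 1-hour reaction with recombinant Tie2. Chemicals passing a 25 uM single-point screen were titrated to a maximum of 50 uM. Results were normalized to DMSO baseline.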

[3] = biological target: human Vascular Endothelial Growth Factor Receptor 1 (VEGFR1), FLT1 (gene 2321) (UniProt P17948); test: NVS_ENZ_hVEGFR1: NovaScreen (NVS) Enzymatic Assay for human Vascular Endothelial Growth Factor Receptor 1 (VEGFR1) (AID 2283226)
In short: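 Kinase activity of recombinant human VEGFR1 was read by fluorescence after electrophoretic separation of product from substrate, 1 h post-dosing; initial duplicate single-point testing at 25 uM, followed by concentration-series follow-up, with DMSO as baseline.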

[4] = biological target: human Vascular Endothelial Growth Factor Receptor 3 (VEGFR3), FLT4 (gene 2324) (UniProt P35916); test: NVS_ENZ_hVEGFR3: NovaScreen (NVS) Enzymatic Assay for human Vascular Endothelial Growth Factor Receptor 3 (VEGFR3) (AID 2283229)
Chain of human Vascular Endothelial Growth Factor Receptor 3 (VEGFR3), FLT4 (gene 2324) (P35916 whole entry, looked up): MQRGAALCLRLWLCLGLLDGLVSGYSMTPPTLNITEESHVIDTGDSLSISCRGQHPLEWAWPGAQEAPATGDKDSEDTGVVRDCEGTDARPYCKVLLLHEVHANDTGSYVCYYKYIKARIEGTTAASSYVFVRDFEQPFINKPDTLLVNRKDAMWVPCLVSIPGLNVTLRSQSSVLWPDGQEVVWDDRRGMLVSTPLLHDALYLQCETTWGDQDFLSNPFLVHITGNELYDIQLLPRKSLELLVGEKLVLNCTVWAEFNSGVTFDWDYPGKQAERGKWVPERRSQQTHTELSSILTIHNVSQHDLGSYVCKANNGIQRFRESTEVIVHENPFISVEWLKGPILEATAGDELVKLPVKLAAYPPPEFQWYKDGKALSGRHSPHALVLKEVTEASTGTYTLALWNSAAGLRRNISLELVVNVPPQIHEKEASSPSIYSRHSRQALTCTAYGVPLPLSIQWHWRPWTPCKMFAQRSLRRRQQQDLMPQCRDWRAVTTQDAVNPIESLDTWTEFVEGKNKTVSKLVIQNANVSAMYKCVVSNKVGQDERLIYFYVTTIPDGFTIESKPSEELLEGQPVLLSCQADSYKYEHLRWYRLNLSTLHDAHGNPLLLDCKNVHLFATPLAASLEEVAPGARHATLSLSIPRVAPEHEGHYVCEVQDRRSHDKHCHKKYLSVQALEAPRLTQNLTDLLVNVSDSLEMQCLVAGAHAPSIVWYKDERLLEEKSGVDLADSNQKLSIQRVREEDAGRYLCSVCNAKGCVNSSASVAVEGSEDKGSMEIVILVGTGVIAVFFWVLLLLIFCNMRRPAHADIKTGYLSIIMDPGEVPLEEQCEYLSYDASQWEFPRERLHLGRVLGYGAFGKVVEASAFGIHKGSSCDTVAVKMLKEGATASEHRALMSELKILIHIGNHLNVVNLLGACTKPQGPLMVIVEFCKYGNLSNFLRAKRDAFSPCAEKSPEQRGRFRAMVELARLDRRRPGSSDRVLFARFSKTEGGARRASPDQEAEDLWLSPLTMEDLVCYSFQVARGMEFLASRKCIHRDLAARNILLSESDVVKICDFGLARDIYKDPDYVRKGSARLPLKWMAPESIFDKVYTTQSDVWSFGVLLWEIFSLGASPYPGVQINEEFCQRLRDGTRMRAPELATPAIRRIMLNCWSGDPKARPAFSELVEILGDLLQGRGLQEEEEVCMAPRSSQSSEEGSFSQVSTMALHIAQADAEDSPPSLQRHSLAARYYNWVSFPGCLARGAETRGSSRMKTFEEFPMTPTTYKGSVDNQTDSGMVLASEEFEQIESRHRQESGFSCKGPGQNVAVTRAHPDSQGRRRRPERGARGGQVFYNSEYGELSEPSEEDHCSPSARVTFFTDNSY
In short: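 Chemicals first run in duplicate at 25 uM, with actives re-tested in concentration series to a top of 50 uM. Recombinant VEGFR3 activity measured after 1 h via fluorescence with mobility-shift product separation; inhibition fitted relative to DMSO.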

[5] = biological target: human Vascular Endothelial Growth Factor Receptor 2 (VEGFR2), KDR (gene 3791) (UniProt P35968); test: NVS_ENZ_hVEGFR2: NovaScreen (NVS) Enzymatic Assay for human Vascular Endothelial Growth Factor Receptor 2 (VEGFR2) (AID 2283230)
Chain of human Vascular Endothelial Growth Factor Receptor 2 (VEGFR2), KDR (gene 3791) (P35968 whole entry, looked up): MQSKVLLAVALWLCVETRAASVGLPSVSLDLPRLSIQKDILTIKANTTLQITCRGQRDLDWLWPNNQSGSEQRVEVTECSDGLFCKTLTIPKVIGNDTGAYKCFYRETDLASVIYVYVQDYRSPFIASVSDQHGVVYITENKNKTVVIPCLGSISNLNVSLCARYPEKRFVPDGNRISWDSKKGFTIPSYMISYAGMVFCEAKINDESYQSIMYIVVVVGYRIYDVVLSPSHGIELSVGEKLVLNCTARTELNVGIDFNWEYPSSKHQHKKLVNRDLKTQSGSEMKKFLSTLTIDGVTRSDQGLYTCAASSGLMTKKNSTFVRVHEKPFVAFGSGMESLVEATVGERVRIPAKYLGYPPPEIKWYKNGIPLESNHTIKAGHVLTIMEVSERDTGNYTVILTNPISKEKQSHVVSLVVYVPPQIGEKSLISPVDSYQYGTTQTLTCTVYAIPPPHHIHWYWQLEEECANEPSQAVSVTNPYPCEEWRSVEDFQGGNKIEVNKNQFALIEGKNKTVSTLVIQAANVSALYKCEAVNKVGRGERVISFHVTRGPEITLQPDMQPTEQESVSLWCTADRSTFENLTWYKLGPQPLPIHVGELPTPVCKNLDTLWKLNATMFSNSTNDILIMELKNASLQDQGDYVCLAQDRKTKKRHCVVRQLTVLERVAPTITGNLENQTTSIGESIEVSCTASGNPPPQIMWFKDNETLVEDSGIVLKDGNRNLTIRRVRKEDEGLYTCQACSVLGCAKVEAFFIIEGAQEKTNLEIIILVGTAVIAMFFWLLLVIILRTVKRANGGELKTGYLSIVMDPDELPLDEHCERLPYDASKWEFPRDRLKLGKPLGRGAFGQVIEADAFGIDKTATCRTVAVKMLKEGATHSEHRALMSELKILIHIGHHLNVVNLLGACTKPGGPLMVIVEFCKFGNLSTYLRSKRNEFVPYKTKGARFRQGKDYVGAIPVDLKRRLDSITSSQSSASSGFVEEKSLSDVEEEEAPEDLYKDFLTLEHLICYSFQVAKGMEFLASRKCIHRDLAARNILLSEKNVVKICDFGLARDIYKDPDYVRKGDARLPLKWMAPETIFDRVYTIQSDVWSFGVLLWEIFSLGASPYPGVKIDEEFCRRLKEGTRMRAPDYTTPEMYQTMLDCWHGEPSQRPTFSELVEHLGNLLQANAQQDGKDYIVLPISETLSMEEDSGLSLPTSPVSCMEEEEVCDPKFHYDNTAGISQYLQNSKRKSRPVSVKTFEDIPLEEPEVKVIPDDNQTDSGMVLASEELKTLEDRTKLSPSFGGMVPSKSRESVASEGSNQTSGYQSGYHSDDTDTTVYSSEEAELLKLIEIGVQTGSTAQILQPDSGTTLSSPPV
In short: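 Cell-free recombinant VEGFR2 kinase, fluorescent substrate with electrophoretic mobility-shift separation; read 1 h after dosing. Screened at 25 uM in duplicate, hits to concentration-response up to 50 uM; loss-of-signal versus DMSO.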

[6] = tested on: rat Monoamine Oxidase, MAO-A, Central (MAOAC), gene 29253; test: NVS_ENZ_rMAOAC: NovaScreen (NVS) Enzymatic Assay for rat Monoamine Oxidase, MAO-A, Central (MAOAC) (AID 2283243);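 further: potency refers to inhibition seen as signal drop below DMSO baseline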
In short: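 Lysate-based radiometric enzyme assay using rat brain tissue; 1.5 h treatment; 25 uM single-point duplicate screen, concentration-response follow-up; loss of signal versus DMSO.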

[7] = biological target: sheep Cyclooxygenase-1 (Cox1), PTGS1 (gene 443551) (UniProt P05979); test: NVS_ENZ_oCOX1: NovaScreen (NVS) Enzymatic Assay for sheep Cyclooxygenase-1 (Cox1) (AID 2283239);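 further: actives reduce cyclooxygenase activity so potencies are for inhibitors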
Chain of sheep Cyclooxygenase-1 (Cox1), PTGS1 (gene 443551) (P05979 whole entry, looked up): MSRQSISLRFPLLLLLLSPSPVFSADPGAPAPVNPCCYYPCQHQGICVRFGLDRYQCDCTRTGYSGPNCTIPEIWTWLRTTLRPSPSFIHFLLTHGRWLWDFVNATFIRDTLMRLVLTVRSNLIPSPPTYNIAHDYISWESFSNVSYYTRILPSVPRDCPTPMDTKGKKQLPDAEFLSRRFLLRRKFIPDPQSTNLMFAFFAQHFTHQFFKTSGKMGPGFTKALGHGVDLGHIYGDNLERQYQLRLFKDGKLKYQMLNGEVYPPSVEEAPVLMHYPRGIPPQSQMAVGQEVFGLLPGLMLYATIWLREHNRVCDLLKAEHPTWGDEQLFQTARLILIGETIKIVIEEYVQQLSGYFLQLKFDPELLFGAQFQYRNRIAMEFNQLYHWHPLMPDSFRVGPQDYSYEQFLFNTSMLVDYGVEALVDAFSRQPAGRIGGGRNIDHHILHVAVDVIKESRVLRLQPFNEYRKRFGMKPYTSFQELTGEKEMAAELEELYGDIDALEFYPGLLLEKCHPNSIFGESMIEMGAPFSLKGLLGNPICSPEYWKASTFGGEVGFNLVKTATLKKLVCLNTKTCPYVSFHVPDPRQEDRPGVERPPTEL
In short: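 Cell-free colorimetric assay of enzyme activity in a native extract of ovine seminal vesicles. Absorbance was read 0.66 hour after compound addition. Loss of signal relative to the DMSO negative control was scored, with actives from the 25 uM duplicate primary screen retested in concentration series.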

[8] = biological target: human Protein Tyrosine Phosphatase Receptor Type M (PTPRM), PTPRM (gene 5797) (UniProt P28827); test: NVS_ENZ_hPTPRM: NovaScreen (NVS) Enzymatic Assay for human Protein Tyrosine Phosphatase Receptor Type M (PTPRM) (AID 2283215)
In short: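 Read-out is fluorescence after electrophoretic separation of substrate and product, taken 1.33 h post-dosing with recombinant enzyme. Compounds screened at 25 uM in duplicate, then concentration series for actives; activity as signal loss relative to DMSO.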

[9] = biological target: human Tropomyosin Receptor Kinase A (TRKA), NTRK1 (gene 4914) (UniProt P04629); test: NVS_ENZ_hTrkA: NovaScreen (NVS) Enzymatic Assay for human Tropomyosin Receptor Kinase A (TRKA) (AID 2283224)
In short: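 Compounds were screened at 25 uM in duplicate, then concentration series to a 50 uM top for those meeting threshold (e.g. 30% inhibition). Enzyme was recombinant human TrkA, incubated 1 h. Product formation was quantified by fluorescence after mobility-shift separation.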

[10] = biological target: rat Acetylcholinesterase (AChE), Ache (gene 83817) (UniProt P37136); test: NVS_ENZ_rAChE: NovaScreen (NVS) Enzymatic Assay for rat Acetylcholinesterase (AChE) (AID 2283233)
In short: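 Compounds first screened at 25 uM in duplicate, then those passing threshold tested in concentration series up to 50 uM, against AChE from rat brain membranes. Enzyme activity read by absorbance at 0.33 h; inhibition scored versus DMSO.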

[11] = biological target: human Protein Tyrosine Phosphatase Receptor Type F (PTPRF), PTPRF (gene 5792) (UniProt P10586); test: NVS_ENZ_hPTPRF: NovaScreen (NVS) Enzymatic Assay for human Protein Tyrosine Phosphatase Receptor Type F (PTPRF) (AID 2283213)
In short: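 Cell-free fluorescence enzyme assay with recombinant protein and substrate; product separated by electrophoretic mobility shift. Read 1 h after dosing, single 25 uM duplicate screen, then concentration-response up to 50 uM; loss of signal vs DMSO.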

[12] = biological target: human SRC Proto-Oncogene, Non-receptor Tyrosine Kinase (SRC), SRC (gene 6714) (UniProt P12931); test: NVS_ENZ_hSRC: NovaScreen (NVS) Enzymatic Assay for human SRC Proto-Oncogene, Non-receptor Tyrosine Kinase (SRC) (AID 2283223)
In short: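 Compounds passing 30% inhibition at 25 uM (duplicate) were titrated to a top concentration of 50 uM. Enzyme activity read by fluorescence with mobility-shift substrate/product separation after 1 h; DMSO baseline.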

[13] = biological target: human Sirtuin 1 (SIRT1), SIRT1 (gene 23411) (UniProt Q96EB6); test: NVS_ENZ_hSIRT1: NovaScreen (NVS) Enzymatic Assay for human Sirtuin 1 (SIRT1) (AID 2283219)
In short: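 Cell-free recombinant SIRT1 with a fluorescent substrate; substrate and product separated by electrophoretic mobility shift and read by fluorescence intensity, 1 h after dosing. Primary screen at 25 uM in duplicate; hits re-run in concentration-response up to 50 uM, relative to DMSO.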

[14] = biological target: rabbit Imidazoline 2 Central (I2C), CKB (gene 100009085) (UniProt P00567); test: NVS_ENZ_rabI2C: NovaScreen (NVS) Enzymatic Assay for rabbit Imidazoline 2 Central (I2C) (AID 2283228)
In short: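 Rabbit brain membranes, cell-free; readout by filter-based scintillation counting 1.5 hours after dosing, loss of signal vs DMSO. Initial duplicate test at 25 uM, then concentration-response with 50 uM top concentration.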

SMILES: O=C(N[C@H]1CN2CCC1CC2)c1ccc2c(c1)OCCO2
- outcome [1]: inactive
- outcome [2]: inactive
- outcome [3]: inactive
- outcome [4]: inactive
- outcome [5]: inactive

SMILES: O=C1C=CC(=O)c2ccccc21
- AC50 [6]: 25 µM (active)

SMILES: O=[N+]([O-])c1cccc2ccccc12
- outcome [7]: inactive

SMILES: CCCCCCCCCCCCc1cccc(S(=O)(=O)O)c1
- AC50 [8]: 14.4 µM (active)
- AC50 [1]: 28.8 µM (active)
- AC50 [9]: 36.3 µM (active)
- AC50 [2]: 12.4 µM (active)
- AC50 [3]: 22.9 µM (active)
- AC50 [4]: 10.7 µM (active)
- AC50 [5]: 9.17 µM (active)
- AC50 [7]: 5.06 µM (active)
- AC50 [6]: 10.6 µM (active)

SMILES: COc1ccc(N)cc1
- AC50 [7]: 26 µM (active)

SMILES: Oc1ccc(Cc2ccc(O)cc2)cc1
- AC50 [6]: 25 µM (active)

SMILES: O=C1c2ccccc2C(=O)C1C(=O)C(c1ccccc1)c1ccc(Cl)cc1 (centres undefined)
- AC50 [2]: 2.26 µM (active)
- AC50 [4]: 2.4 µM (active)
- outcome [7]: inactive

SMILES: CCOC(=O)CCN(SN(C)C(=O)Oc1cccc2c1OC(C)(C)C2)C(C)C
- AC50 [10]: 1.33 µM (active)

SMILES: OC(Cc1ccccc1Cl)(Cn1cncn1)C1(Cl)CC1 (centres undefined)
- outcome [6]: inactive

SMILES: CC(C)O.CC(C)O.OCCN(CCO)CCO.OCCN(CCO)CCO.[Ti]
- AC50 [11]: 3.38 µM (active)
- AC50 [8]: 0.119 µM (active)
- outcome [1]: inactive
- AC50 [12]: 0.00229 µM (active)
- AC50 [2]: 3.53 µM (active)
- AC50 [4]: 21.8 µM (active)
- AC50 [5]: 6.5 µM (active)

SMILES: O=C(O)CC(O)(CC(=O)O)C(=O)O
- outcome [1]: inactive

SMILES: O=c1oc2ccccc2c(O)c1C(CC(O)c1ccc(-c2ccc(Br)cc2)cc1)c1ccccc1 (centres undefined)
- AC50 [3]: 16.9 µM (active)
- AC50 [7]: 1.31 µM (active)

SMILES: CC(C)(C)c1ccccc1O
- outcome [7]: inactive

SMILES: [Cl][Sn]([c]1ccccc1)([c]1ccccc1)[c]1ccccc1
- outcome [7]: inactive

SMILES: COc1ccccc1N
- AC50 [13]: 25.4 µM (active)
- outcome [14]: inactive
- AC50 [7]: 0.146 µM (active)

SMILES: CCOP(=O)(OCC)OC(=CCl)c1ccc(Cl)cc1Cl
- AC50 [10]: 6.51 µM (active)

— PubChem BioAssay (EPA / NIEHS)
